# Measurements published in ChEMBL document CHEMBL2218924, “A broad activity screen in support of a chemogenomic map for kinase signalling research and drug discovery” (Biochem J, 2013).
# What was measured:
# [1] = target: T1, Ephrin type-A receptor 3 (Homo sapiens) (UniProt P29320); details: at 10 µM
# T1 sequence (whole entry): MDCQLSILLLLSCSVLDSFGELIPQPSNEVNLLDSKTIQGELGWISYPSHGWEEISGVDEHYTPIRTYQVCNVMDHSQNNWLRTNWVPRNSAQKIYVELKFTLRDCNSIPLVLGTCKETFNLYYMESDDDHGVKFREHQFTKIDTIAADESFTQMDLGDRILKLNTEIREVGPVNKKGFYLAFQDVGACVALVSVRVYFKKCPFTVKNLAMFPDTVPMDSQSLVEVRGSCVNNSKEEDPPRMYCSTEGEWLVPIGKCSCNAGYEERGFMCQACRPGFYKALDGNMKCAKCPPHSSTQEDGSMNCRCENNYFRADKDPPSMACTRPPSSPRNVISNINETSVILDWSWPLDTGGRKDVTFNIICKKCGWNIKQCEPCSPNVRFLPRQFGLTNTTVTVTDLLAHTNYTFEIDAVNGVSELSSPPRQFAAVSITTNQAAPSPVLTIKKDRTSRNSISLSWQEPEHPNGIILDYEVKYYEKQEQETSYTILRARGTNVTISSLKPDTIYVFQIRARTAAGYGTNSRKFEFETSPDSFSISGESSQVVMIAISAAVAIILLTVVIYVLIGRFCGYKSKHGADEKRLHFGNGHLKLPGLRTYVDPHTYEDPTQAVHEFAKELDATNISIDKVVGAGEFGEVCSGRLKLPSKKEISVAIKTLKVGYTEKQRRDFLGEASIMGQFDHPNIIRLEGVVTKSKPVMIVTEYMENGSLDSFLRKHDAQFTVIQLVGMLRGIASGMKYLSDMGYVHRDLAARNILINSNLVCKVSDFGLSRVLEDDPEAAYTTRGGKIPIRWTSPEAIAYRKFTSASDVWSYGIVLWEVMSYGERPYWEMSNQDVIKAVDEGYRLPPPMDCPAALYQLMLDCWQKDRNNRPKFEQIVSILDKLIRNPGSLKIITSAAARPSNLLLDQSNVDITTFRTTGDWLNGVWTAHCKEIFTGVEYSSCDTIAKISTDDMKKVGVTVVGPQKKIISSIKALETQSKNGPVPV
# [2] = target: Ephrin type-A receptor 4 (Homo sapiens) (UniProt P54764); details: at 1 µM
# Ephrin type-A receptor 4 (Homo sapiens), sequence (P54764 whole entry): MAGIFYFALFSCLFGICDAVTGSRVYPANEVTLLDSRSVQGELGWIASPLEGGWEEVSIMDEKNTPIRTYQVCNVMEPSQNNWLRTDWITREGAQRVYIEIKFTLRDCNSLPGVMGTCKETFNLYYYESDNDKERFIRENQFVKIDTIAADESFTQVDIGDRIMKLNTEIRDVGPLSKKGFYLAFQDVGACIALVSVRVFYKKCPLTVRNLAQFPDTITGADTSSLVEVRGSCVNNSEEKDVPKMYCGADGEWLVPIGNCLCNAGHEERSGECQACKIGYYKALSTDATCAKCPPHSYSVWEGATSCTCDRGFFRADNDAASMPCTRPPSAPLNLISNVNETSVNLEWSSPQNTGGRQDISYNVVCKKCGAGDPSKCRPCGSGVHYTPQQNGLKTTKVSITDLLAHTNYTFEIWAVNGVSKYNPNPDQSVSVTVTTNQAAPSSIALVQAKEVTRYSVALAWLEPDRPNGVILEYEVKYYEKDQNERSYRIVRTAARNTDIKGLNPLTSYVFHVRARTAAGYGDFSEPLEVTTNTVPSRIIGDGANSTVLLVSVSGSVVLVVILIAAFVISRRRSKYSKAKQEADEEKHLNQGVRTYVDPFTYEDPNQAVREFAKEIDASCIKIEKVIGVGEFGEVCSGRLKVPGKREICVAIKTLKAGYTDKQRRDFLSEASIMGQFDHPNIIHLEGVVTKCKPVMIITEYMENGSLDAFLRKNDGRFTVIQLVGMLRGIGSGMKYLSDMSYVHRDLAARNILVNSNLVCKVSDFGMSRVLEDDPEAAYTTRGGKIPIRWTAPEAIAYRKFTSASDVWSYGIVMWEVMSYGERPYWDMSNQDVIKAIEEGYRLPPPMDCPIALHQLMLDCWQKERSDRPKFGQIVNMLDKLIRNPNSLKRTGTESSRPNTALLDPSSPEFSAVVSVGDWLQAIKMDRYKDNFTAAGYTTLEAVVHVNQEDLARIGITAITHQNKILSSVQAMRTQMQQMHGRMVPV
# [3] = target: Ephrin type-A receptor 4 (Homo sapiens) (UniProt P54764); details: at 10 µM
# [4] = target: Ephrin type-A receptor 5 (Homo sapiens) (UniProt P54756); details: at 1 µM
# Ephrin type-A receptor 5 (Homo sapiens), sequence (P54756 whole entry): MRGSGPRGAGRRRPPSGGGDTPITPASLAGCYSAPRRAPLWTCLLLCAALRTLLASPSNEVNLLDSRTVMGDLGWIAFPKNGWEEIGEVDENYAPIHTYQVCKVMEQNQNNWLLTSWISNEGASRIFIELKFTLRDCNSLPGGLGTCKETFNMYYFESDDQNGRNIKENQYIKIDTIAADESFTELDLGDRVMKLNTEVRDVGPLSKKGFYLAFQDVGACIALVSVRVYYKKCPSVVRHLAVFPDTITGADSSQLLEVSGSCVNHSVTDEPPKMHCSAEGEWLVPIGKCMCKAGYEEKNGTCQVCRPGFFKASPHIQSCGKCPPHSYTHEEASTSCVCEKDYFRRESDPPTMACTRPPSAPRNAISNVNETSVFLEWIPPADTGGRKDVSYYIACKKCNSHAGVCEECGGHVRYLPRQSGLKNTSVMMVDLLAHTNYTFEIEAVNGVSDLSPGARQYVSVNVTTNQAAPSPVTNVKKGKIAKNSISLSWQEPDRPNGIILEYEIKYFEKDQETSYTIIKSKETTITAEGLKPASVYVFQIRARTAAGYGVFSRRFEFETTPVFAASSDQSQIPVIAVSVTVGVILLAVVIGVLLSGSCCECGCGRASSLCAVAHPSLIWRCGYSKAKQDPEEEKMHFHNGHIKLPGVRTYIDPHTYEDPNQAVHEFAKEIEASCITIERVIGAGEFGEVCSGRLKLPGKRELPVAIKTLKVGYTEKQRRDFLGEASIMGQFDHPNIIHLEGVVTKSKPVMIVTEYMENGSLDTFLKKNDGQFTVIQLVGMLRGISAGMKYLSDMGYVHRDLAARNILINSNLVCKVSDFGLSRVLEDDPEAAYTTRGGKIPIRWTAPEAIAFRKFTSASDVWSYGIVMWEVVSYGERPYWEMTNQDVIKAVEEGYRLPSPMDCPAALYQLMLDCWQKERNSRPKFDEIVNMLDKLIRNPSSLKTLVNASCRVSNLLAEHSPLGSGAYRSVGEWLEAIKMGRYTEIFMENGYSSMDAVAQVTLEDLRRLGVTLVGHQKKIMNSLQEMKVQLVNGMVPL
# [5] = target: Ephrin type-A receptor 5 (Homo sapiens) (UniProt P54756); details: at 10 µM
# [6] = target: Ephrin type-A receptor 7 (Homo sapiens) (UniProt Q15375); details: at 1 µM
# Ephrin type-A receptor 7 (Homo sapiens), sequence (Q15375 28-998 limits assumed): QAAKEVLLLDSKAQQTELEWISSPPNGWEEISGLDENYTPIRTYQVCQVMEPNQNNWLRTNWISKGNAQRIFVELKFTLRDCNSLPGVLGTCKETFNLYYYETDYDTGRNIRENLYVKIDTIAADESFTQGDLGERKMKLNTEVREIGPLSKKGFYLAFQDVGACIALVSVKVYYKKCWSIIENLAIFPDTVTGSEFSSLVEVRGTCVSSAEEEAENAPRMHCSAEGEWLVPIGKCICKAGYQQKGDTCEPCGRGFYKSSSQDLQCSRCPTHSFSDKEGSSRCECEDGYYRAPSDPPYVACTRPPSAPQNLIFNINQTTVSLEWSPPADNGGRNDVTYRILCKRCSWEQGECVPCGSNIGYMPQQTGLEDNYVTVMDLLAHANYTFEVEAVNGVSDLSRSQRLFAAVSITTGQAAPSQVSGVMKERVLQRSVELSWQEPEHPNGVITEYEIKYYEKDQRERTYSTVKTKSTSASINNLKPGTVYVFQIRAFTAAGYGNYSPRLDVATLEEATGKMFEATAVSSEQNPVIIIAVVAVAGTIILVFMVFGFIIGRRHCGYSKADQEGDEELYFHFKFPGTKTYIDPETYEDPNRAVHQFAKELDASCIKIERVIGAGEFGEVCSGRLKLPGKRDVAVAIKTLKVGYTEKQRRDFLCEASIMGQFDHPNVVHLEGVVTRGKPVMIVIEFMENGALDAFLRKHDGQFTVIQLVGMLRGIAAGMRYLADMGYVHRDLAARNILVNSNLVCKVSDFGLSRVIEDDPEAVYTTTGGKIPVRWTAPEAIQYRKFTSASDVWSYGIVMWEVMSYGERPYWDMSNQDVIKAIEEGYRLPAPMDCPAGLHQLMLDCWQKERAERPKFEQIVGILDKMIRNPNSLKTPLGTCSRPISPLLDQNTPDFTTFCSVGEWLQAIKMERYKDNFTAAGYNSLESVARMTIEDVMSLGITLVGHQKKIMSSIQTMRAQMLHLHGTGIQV
# [7] = target: Ephrin type-A receptor 7 (Homo sapiens) (UniProt Q15375); details: at 10 µM
# [8] = target: T2, Ephrin type-A receptor 8 (Homo sapiens) (UniProt P29322); details: at 1 µM
# T2 sequence (whole entry): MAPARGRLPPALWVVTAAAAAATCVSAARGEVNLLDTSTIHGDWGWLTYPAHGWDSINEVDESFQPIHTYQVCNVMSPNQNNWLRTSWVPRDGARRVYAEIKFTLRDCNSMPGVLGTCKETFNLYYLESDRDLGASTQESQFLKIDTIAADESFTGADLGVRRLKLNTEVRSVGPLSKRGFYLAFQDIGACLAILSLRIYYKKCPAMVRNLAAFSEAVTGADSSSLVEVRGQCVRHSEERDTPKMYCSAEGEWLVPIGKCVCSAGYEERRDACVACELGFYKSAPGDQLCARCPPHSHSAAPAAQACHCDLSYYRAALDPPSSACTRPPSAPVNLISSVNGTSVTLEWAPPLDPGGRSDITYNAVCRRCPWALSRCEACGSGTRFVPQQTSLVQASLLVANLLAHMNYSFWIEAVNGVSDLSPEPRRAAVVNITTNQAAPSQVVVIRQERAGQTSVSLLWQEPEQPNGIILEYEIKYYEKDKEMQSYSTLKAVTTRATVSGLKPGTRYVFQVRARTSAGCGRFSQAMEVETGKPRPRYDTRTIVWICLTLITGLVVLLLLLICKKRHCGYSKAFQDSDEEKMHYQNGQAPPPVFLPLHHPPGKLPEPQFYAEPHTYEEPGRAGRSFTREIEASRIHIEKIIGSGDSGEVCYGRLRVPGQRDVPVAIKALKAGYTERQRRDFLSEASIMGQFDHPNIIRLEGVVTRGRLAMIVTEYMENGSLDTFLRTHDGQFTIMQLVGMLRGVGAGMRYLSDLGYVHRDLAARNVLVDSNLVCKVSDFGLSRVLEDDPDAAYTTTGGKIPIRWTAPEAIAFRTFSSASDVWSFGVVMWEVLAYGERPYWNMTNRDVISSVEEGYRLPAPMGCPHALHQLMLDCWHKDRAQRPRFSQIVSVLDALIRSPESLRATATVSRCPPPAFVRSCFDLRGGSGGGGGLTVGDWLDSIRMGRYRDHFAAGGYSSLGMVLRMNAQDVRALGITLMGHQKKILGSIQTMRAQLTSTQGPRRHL
# [9] = target: T2, Ephrin type-A receptor 8 (Homo sapiens); details: at 10 µM
# [10] = target: T3, Ephrin type-B receptor 1 (Homo sapiens) (UniProt P54762); details: at 1 µM
# T3 sequence (whole entry): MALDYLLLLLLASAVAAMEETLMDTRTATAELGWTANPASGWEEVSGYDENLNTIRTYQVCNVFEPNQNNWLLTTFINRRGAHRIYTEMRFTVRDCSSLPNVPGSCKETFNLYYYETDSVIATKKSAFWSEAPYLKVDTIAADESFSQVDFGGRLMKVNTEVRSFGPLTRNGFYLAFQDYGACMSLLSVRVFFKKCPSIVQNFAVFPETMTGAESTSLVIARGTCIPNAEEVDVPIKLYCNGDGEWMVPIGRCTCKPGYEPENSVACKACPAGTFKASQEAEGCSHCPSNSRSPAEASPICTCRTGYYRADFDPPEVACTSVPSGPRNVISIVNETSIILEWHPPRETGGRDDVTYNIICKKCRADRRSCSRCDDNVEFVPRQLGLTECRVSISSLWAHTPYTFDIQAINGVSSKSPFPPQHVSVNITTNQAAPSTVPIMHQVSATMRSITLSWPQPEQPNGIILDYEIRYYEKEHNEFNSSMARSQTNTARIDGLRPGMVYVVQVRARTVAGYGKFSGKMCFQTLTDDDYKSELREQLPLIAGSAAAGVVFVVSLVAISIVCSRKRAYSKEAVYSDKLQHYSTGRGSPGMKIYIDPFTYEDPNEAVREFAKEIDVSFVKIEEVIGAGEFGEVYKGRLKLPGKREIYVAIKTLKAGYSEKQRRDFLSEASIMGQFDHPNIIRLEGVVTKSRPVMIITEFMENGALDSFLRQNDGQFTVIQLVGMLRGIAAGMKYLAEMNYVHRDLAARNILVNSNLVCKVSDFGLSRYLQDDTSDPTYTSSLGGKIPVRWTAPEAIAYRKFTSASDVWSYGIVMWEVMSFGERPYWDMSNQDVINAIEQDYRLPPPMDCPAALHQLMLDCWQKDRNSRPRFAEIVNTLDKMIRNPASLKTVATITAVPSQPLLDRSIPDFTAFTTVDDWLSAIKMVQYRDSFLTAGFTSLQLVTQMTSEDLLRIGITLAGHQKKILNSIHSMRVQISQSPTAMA
# [11] = target: T3, Ephrin type-B receptor 1 (Homo sapiens); details: at 10 µM
# [12] = target: T4, Ephrin type-B receptor 2 (Homo sapiens) (UniProt P29323); details: at 1 µM
# T4 sequence (whole entry): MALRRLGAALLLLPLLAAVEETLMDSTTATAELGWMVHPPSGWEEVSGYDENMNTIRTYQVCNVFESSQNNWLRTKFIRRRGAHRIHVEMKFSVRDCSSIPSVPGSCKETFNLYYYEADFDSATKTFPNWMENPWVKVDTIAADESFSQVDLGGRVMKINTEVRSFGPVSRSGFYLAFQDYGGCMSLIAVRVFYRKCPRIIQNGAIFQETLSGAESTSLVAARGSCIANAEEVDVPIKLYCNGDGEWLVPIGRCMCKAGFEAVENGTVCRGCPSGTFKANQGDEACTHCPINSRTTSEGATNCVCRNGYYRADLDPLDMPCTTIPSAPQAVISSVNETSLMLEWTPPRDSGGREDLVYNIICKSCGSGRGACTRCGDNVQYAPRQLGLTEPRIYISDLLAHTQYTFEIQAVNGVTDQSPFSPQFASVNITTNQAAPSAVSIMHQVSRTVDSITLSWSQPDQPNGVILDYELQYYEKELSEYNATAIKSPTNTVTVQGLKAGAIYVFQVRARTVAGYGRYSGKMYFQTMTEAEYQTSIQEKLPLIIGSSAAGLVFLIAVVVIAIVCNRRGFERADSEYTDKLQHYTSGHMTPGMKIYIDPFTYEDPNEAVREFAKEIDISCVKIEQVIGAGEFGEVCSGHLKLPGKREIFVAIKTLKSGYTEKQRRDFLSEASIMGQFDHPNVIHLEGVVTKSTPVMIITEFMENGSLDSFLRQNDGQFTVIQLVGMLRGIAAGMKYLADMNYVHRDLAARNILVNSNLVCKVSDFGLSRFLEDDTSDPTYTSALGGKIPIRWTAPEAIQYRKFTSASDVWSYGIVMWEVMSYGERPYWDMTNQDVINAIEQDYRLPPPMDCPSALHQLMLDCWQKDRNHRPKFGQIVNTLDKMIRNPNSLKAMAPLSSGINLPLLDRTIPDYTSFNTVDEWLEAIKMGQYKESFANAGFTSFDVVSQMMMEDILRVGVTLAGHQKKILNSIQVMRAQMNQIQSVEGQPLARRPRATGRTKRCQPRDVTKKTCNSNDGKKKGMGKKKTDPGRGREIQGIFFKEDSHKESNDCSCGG
# [13] = target: T4, Ephrin type-B receptor 2 (Homo sapiens); details: at 10 µM
# [14] = target: T5, Ephrin type-B receptor 3 (Homo sapiens) (UniProt P54753); details: at 1 µM
# T5 sequence (whole entry): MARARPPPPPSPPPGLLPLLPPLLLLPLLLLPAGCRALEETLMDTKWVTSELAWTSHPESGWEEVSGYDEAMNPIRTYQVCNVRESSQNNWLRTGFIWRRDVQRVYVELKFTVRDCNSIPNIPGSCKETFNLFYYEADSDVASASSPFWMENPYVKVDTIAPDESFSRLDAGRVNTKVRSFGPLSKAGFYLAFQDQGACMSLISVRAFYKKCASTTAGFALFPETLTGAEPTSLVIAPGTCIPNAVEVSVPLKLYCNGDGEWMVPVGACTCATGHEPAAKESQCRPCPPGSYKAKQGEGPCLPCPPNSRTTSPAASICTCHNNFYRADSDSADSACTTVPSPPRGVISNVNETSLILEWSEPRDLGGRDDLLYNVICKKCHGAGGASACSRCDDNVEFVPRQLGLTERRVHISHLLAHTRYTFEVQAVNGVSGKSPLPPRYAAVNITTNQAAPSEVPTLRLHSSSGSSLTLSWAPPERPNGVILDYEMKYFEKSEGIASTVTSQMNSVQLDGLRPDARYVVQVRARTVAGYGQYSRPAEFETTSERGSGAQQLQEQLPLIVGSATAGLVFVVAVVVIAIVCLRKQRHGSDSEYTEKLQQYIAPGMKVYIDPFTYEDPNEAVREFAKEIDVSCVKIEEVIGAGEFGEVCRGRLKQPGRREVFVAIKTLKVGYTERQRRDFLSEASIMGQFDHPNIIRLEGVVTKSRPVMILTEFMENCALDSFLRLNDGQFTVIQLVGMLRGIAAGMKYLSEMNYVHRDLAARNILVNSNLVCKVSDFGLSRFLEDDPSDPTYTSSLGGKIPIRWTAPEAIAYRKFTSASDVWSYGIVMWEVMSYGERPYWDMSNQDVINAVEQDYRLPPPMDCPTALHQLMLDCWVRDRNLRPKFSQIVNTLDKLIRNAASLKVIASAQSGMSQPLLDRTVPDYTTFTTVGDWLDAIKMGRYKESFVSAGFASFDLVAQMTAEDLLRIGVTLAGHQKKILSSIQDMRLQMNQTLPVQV
# [15] = target: T6, Ephrin type-B receptor 4 (Homo sapiens) (UniProt P54760); details: at 1 µM
# T6 sequence (whole entry): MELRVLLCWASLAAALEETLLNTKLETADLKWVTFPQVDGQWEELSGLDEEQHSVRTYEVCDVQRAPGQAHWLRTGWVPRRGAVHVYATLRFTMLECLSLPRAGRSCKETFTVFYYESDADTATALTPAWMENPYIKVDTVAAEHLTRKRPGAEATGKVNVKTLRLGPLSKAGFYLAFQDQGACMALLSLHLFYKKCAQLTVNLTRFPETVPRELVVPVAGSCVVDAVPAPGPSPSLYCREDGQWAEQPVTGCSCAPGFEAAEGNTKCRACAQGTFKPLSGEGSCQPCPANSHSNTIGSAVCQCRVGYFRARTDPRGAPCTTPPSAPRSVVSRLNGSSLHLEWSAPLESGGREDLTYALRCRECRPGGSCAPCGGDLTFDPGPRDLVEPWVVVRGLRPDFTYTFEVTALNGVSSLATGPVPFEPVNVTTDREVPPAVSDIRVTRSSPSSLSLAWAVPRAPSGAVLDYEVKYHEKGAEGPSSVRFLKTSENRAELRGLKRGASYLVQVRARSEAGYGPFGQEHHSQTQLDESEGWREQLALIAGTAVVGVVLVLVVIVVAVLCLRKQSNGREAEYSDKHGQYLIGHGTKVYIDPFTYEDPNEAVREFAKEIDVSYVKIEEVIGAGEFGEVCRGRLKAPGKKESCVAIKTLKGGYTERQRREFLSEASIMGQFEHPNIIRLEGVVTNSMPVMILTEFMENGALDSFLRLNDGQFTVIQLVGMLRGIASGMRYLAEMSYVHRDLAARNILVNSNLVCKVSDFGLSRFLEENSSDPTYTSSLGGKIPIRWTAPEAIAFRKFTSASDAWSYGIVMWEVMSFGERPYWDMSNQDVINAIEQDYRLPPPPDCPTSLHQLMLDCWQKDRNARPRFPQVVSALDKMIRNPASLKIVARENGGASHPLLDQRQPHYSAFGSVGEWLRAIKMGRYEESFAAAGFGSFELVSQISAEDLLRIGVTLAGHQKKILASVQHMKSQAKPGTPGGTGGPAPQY
# [16] = target: T6, Ephrin type-B receptor 4 (Homo sapiens); details: at 10 µM
# [17] = target: Receptor tyrosine-protein kinase erbB-4 (Homo sapiens) (UniProt Q15303); details: at 1 µM
# Receptor tyrosine-protein kinase erbB-4 (Homo sapiens), sequence (Q15303 whole entry): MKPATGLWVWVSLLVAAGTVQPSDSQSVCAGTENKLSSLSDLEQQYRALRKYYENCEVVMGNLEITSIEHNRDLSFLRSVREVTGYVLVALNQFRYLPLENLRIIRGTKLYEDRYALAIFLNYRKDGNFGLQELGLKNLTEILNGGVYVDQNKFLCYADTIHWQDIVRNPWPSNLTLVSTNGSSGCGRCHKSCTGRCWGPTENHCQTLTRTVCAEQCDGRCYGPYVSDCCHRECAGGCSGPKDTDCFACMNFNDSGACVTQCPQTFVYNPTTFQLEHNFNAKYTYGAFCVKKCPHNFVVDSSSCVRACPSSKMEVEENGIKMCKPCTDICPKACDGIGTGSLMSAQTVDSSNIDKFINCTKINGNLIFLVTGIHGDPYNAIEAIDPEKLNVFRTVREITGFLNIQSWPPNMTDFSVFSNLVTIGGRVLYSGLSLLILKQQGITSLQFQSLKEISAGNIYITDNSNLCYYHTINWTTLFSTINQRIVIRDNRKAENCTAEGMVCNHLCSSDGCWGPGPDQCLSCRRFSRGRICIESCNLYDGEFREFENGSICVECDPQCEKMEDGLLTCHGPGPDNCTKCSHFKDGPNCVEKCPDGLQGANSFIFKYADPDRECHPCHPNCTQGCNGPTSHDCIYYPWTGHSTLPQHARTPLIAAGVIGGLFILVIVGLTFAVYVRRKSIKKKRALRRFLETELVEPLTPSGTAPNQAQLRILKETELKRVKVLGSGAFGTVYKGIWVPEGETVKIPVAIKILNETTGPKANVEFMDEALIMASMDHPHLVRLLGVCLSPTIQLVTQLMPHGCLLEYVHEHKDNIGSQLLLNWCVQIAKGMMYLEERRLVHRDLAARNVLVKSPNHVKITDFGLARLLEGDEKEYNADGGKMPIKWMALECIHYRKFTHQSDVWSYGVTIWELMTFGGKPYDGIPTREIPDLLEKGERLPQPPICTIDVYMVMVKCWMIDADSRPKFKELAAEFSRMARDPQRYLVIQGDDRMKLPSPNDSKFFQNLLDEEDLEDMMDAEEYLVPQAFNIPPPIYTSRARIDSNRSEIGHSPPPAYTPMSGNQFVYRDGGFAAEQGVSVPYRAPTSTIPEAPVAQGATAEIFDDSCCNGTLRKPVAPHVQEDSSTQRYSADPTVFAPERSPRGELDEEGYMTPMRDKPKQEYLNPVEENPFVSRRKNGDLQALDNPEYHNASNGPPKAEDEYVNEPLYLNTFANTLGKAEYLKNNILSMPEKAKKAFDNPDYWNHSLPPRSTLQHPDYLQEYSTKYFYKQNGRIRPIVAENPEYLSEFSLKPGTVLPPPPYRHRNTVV
# [18] = target: Receptor tyrosine-protein kinase erbB-4 (Homo sapiens) (UniProt Q15303); details: at 10 µM
structure (smiles),measurement,setting,value
CCCC(=O)Oc1ccc2[nH]c(C(=O)c3cc4ccccc4[nH]3)cc2c1,residual activity,[1],105%
same,residual activity,[2],105%
same,residual activity,[3],91%
same,residual activity,[4],107%
same,residual activity,[5],99%
same,residual activity,[6],96%
same,residual activity,[7],86%
same,residual activity,[8],92%
same,residual activity,[9],98%
same,residual activity,[10],82%
same,residual activity,[11],108%
same,residual activity,[12],120%
same,residual activity,[13],131%
same,residual activity,[14],102% (inactive)
same,residual activity,[15],92%
same,residual activity,[16],101%
same,residual activity,[17],81%
same,residual activity,[18],95%
